Results: PubChem BioAssay (NCATS)
Records with an inconclusive call do not appear. The source made the active and inactive calls. Calls come from the whole dose curve; as a rule, active = well fitted cell-killing curve with a large enough effect; inconclusive = small, poorly fitted or top-dose-only effect, or effect the other way; inactive = flat fitted curve, though single readings scatter.

Key:
Assay in all cases: Primary qHTS to identify gynecologic anti-cancer compounds using libraries of approved drugs and bioactive compounds (AID 1345084); note: nearly all actives have a fitted effect of over 55% in size
Conditions in all cases: Gynecologic cancer cell panel viability, ATPlite luminescence, 48 h; series mostly up to 57.5 µM
OV90 = system: OV90
Method in brief: (§1)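 48 h compound exposure at 37 C, 5% CO2; five-point qHTS. ATPlite luminescence readout of cell ATP.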

PA-1 = system: PA-1
Method in brief: as §1

SKOV3 = system: SKOV3
Method in brief: as §1

Tov-21-G = system: Tov-21-G
Method in brief: as §1

Tov112D = system: Tov112D
Method in brief: as §1
% is set by controls: 0 for no effect and ±100 for the full control effect.

O=C(Nc1cc(-c2ccccc2)nn1-c1ccccc1F)c1ccc([N+](=O)[O-])cc1
inactive: Potency (OV90) | Potency (PA-1) | Potency (SKOV3) | Potency (Tov-21-G) | Potency (Tov112D)

O=C(NCCN1CCCC1)c1cc(-c2ccc(CN3CCOCC3)cc2)nc2ccc(F)cc12
inactive: Potency (OV90) | Potency (PA-1) | Potency (SKOV3) | Potency (Tov-21-G) | Potency (Tov112D)

CCOc1nc2c(N)ncnc2n1CC
inactive: Potency (OV90) | Potency (PA-1) | Potency (SKOV3) | Potency (Tov-21-G) | Potency (Tov112D)

O=C1OC(c2ccc(O)cc2)C(O)=C1Cc1ccccc1 (stereo not given)
inactive: Potency (OV90) | Potency (PA-1) | Potency (SKOV3) | Potency (Tov-21-G) | Potency (Tov112D)

COc1ccc(C2C(C(=O)O)C(C(=O)O)C2c2ccc(OC)cc2O[C@@H]2O[C@H](CO)[C@@H](O)[C@H](O)[C@H]2O)c(O[C@@H]2O[C@H](CO)[C@@H](O)[C@H](O)[C@H]2O)c1 (stereo not given in full)
inactive: Potency (OV90) | Potency (PA-1) | Potency (SKOV3) | Potency (Tov-21-G) | Potency (Tov112D)

CC1(C(=O)O)CC[C@]2(C(=O)OC3OC(CO)C(O)C(O)C3O)CC[C@]3(C)C(=CCC4[C@@]5(C)CC[C@H](OC6OCC(O)C(O)C6OC6OC(CO)C(O)C(O)C6O)C(C)(C)C5CC[C@]43C)C2C1 (stereo not given in full)
inactive: activity change, negative = cytotoxicity (OV90) -0.207% [at 11.6 µM] | activity change, negative = cytotoxicity (PA-1) -1.65% [at 11.6 µM] | activity change, negative = cytotoxicity (SKOV3) -6.88% [at 11.6 µM] | activity change, negative = cytotoxicity (Tov-21-G) 15.1% [at 11.6 µM] | activity change, negative = cytotoxicity (Tov112D) -1.55% [at 11.6 µM]

C=C(C(=O)OC)[C@]12O[C@@](C)(CC[C@@]3(O)/C(=C\C)C(=O)O[C@]3(C)C[C@@H]1OC(=O)C(CO)CN1CCCC1C(=O)O)CC2=O (stereo not given in full)
inactive: Potency (OV90) | Potency (PA-1) | Potency (SKOV3) | Potency (Tov-21-G) | Potency (Tov112D)
